Compound activity from PubChem BioAssay.
Shown are actives, neighbours in structure and some others; about 3% of the full set was active somewhere.
p53null 39C kill – qHTS Screen for Compounds that Selectively Target Cancer Cells with p53 Mutations: Cytotoxicity of p53 Null Cells at the Nonpermissive Temperature | H1299 p53-null (neo) cells, 39C, ATPlite viability, 24 h | Potency, µM (titrated, usually from 46.1 µM), inactives show at the highest dose activity, negative = cell killing, actives largely listed as cytotoxic | 55,000 tested, 0.97% active | AID 904, 2007;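 further: 0% = DMSO only and -100% = full killing by 100 µM tamoxifen; nearly all actives have a fitted effect of over 50% in size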
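Temperature-shift cytotoxicity format: compound titrations on p53-null or A138V-expressing H1299 cells held 24 hr at 39C, cell ATP then measured, AC50 from Hill model.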
mTORC1 inh – Acumen qHTS Assay for Inhibitors of the mTORC1 Signaling Pathway in MEF (Tsc2-/-, p53-/-) Cells: Sytravon; Tsc2-/- p53-/- MEF, phospho-rpS6 immunofluorescence/PI, 24 h; Potency, µM (top dose mostly 38.3 µM), for the others: top-dose activity change, negative = inhibition, usual class: inhibitors; 44,000 tested, 0.78% active;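 further: plate controls were DMSO for no effect and rapamycin for full effect; nearly all actives have a fitted effect of over 50% in size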
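Tsc2-/-, p53-/- MEFs (empty-vector stable line) in DMEM + 10% FBS were treated with compounds 24 h at 37 degree Celsius, fixed, and immunostained for phospho-rpS6 (Alexa-488) with propidium iodide counterstain. Laser-scanning cytometry gave % positive cells, normalized against 7.5 nM rapamycin and DMSO.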
p53null 32C kill – qHTS Screen for Compounds that Selectively Target Cancer Cells with p53 Mutations: Cytotoxicity of p53 Null Cells at the Permissive Temperature | H1299-neo p53 null cells, ATP luminescence, 24 h, 32C | Potency, µM (top dose mostly 46.1 µM), for the others: top-dose activity change, negative = cytotoxicity, usual class: cytotoxic | 55,000 tested, 0.62% active;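 further: 0% = DMSO only and -100% = full killing by 100 µM tamoxifen; nearly all actives have a fitted effect of over 55% in size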
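AC50 values derive from Hill modelling of qHTS concentration-response data (up to 46 uM) in H1299-neo cells. Cells were treated 24 h at 32C following overnight attachment at 37C; viability was read as cellular ATP.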
PMP22 txn prim – Cell-based coincidence reporter assay to measure PMP22 gene transcription in S16 Pmp22-F2sN cells - Primary screen; S16 Pmp22-F2sN Schwann cells, FLuc/NLuc coincidence luminescence, 24 h; Potency, µM (series often up to 57.5 µM), for the others: at the highest dose activity change, negative = inhibition, most hits filed as inhibitors; 43,000 tested, 2% active; AID 1508649, 2021; active means clear falling dose curves in both reporters; inconclusive means both reporters move, but less clearly or upward; inactive means either reporter flat; the % is the NLuc reporter signal
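Schwann cells carrying the coincidence reporter were exposed to library compounds for 24 h at 37C, then lysed and read for FLuc and, after quenching, NLuc luminescence on a CCD imager.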
SKOV3 invasion – Primary qHTS assay for Inhibitors of ovarian cancer metastasis using an organotypic tumor microenvironment (TME) model. Potency, µM (titrated, usually from 45.8 µM), inactives show at the highest dose activity change, negative = inhibition, hits mostly inhibitors. 46,000 tested, 0.1% active. SKOV3ip1-GFP adhesion/invasion on 3D omental model, fluorescence;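 further: plate controls were DMSO wells for no effect and tomatine positive control wells for full effect; nearly all actives have a fitted effect of over 65% in size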
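Adhesion/invasion was scored as fixed GFP-labeled SKOV3ip1 cell counts (488/509 nm), normalized to DMSO and tomatine controls. Cancer cells in serum-free medium, with four compound doses (0.36-46 umol/L), sat 2 hr at RT then 16 hr at 37 C on a 48 hr fibroblast/mesothelial/ECM culture.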
S16 viability – Cell viability qHTS assay in S16 Pmp22-F2sN cells; S16 Pmp22-F2sN Schwann cells viability, CellTiter-Glo, 24 h; Potency, µM (series often up to 57.5 µM), for inactives: at the top dose activity change, negative = cytotoxicity, most hits filed as cytotoxic; 43,000 tested, 0.48% active; AID 1508642, 2021; further: nearly all actives have a fitted effect of over 65% in size
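Viability was measured by CellTiter-Glo luminescence (15 min, room temperature). This followed 24 h at 37 °C of compound exposure (23 nL pin transfer) in S16 Pmp22-F2sN Schwann cells, 500-1,000 per well.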
Numbers without * were called inactive; i = inactive; ? = inconclusive; . = not tested or not shown. Unless noted, the call rests on the fitted dose curve; in most records, active means well fitted curve in the direction sought with a large enough effect; inconclusive means small, poorly fitted or top-dose-only effect, or another doubt; inactive means no such curve, though single readings can be large; an effect the other way counts as inactive or inconclusive. Unless noted, on the % scale 0 is the no-effect control and ±100 the full control effect; potency means the concentration at half of the fitted maximal effect.

SMILES | p53null 39C kill | mTORC1 inh | p53null 32C kill | PMP22 txn prim | SKOV3 invasion | S16 viability
Cc1cc(OCC(=O)NCC2(N3CCN(C)CC3)CCCCC2)cc(C)c1Cl | -30% | 5.8µM* | -9% | ? | ? | ?
CC(O)=C(C#N)C(=O)Nc1ccc(C(F)(F)F)cc1 | . | . | . | . | 3% | .
COc1ccc(NC(=O)c2ccc3c(SCC(=O)O)c4c(nc3c2)CCCC4)cc1OC | -10% | 0% | -16% | -67% | -15% | ?
CCOc1ccc(-c2cn3c(n2)sc2cc(C(=O)NCCCN4CCCCC4)ccc23)cc1 | -1% | 2% | -6% | 14µM* | 11µM* | 7.1µM*
Nc1ccc2oc(-c3ccccn3)nc2c1 | -21% | . | 11µM* | . | . | .
COc1ccc(OC)c(CCNC(=O)c2c(C)oc3ncn(CC(C)C)c(=O)c23)c1 | -35% | 4% | 8% | ? | 9% | 13%
CCOC(=O)C1=C(C)NC2=C(C(=O)CC(C)(C)C2)C1c1ccc(-c2ccccc2)cc1 (stereo not given) | . | . | . | . | -23% | .
CN(C)CCNC(=O)c1ccc(Cn2c(SCc3ccc(F)cc3)nc3cccnc32)cc1 | -10% | -6% | -11% | 10% | -17% | -18%
Cc1cnc(Nc2cccc(CN3CCOCC3)c2)nc1Nc1cccc(S(=O)(=O)NC(C)(C)C)c1 | . | . | . | . | -28% | .
Cc1cccc(NC(=O)c2cc(-c3ccc4c(c3)OCCO4)on2)c1 | 1.3µM* | -16% | 1.3µM* | -9% | -1% | -2%
O=C(O)C(=O)Nc1cccc(C2=NN=N[N]2)c1 | . | . | . | . | -6% | .
C[C@H](O)[C@@H]1C(=O)N2C(C(=O)O)=C(S[C@@H]3CN[C@H](CNS(N)(=O)=O)C3)[C@@H](C)[C@@H]12 | . | . | . | . | 19% | .
Cc1nc2c([nH]1)CCN(C(=O)c1ccc(NC(=O)c3ccccc3-c3ccccc3)cc1)c1ccccc1-2 | . | . | . | . | -9% | .
CCCCCn1c(=O)[nH]c2cc(C(=O)NCc3ccc(Cl)cc3)ccc2c1=O | -9% | 5% | 1% | -1% | 45% | 2%
Cc1ccc(/C=C/c2onc(C)c2S(=O)(=O)N2CCC(C(=O)Nc3cc(C)ccc3C)CC2)cc1 | -8% | 5% | 0% | -19% | i | ?
O=C(CC(Nc1ccc(Cl)cc1)C(=O)O)c1ccccc1 (stereo not given) | 14µM* | . | ? | . | . | .
COc1ccc2nc(NC(=O)c3nc(SCc4ccccc4F)ncc3Cl)sc2c1 | 13% | 2% | -6% | -1% | 3% | 11%
CCC1CCCCN1CCCNC(=O)c1ccc2c(c1)N(Cc1ccc(Cl)cc1)C(=O)c1ccccc1S2(=O)=O (stereo not given) | 25µM* | ? | -1% | ? | -19% | ?
CCc1cccc(NS(=O)(=O)c2ccc3c(c2)CC(C)N3C(=O)C2CC2)c1 (stereo not given) | -3% | -7% | 42% | ? | 9% | ?
Cc1cc(C)c(-c2n[nH]c3c2C(c2ccccc2F)N(Cc2ccco2)C3=O)c(O)c1 (stereo not given) | 16µM* | 13µM* | 14% | ? | -22% | -15%
Cc1ccc2scc(N3CCCCC3C)c(=O)c2c1 (stereo not given) | 16µM* | 2% | 13µM* | -9% | 3% | 3%
Cc1ccc(Sc2c(C)nn(C(=O)c3ccc(Cl)cc3)c2C)cc1 | 9% | 4% | 13% | -14% | -15% | -6%
CNC(=O)c1ccc2c(C(=Nc3cccc(CN(C)C)c3)c3ccccc3)c(O)[nH]c2c1 | . | . | . | . | 2% | .
Cc1csc(NC(=O)c2sc3nc4c(c(C(F)(F)F)c3c2N)CCC4)n1 | . | . | . | . | 19% | .
COc1ccccc1NC(=O)c1c(NCc2ccc(OC)c(OC)c2OC)sc2c1CCCC2 | 27% | -10% | 35% | 5µM* | 13% | ?
SMILES | p53null 39C kill | mTORC1 inh | p53null 32C kill | PMP22 txn prim | SKOV3 invasion | S16 viability
COc1ccc(-n2nc(C(N)=O)c3c2C(=O)N(c2ccc(N4CCCCC4=O)cc2)CC3)cc1 | . | . | . | . | -29% | .
CCC(=O)C1=C(c2ccc(F)cc2)N(C(=O)CC)n2cnnc2S1 | -1% | 12µM* | -2% | ? | i | ?
O=C(NCC1CCN(Cc2cccc(Cl)c2)CC1)Nc1ccc(F)c(Cl)c1 | ? | 18µM* | 4% | -33% | 20µM* | ?
COc1ccc(Nc2nc(Nc3ccc(OC)cc3OC)nc(N3CCOCC3)n2)c(OC)c1 | 4% | 1.5µM* | 0% | -14% | i | -27%
CN(CCCNC(=O)c1cc2c(Cl)nc3ccccc3c2s1)Cc1ccccc1 | 25µM* | 13µM* | ? | ? | ? | ?
CC(=O)O[C@]1(C(C)=O)CC[C@H]2[C@@H]3C=C(C)C4=CC(=O)CC[C@]4(C)[C@@H]3CC[C@@]21C | . | . | . | . | 1% | .
CCOc1ccc(NC(=O)CN(C)S(=O)(=O)c2ccc3[nH]c4c(c3c2)CCCC4)cc1 | -29% | 0% | 13% | 17µM* | 6% | ?
O=S(=O)(NCC(c1cccs1)S(=O)(=O)c1ccccc1)c1ccccc1 (stereo not given) | 5% | ? | -3% | 15µM* | i | 10µM*
CC1CCCN(CCCNC(=O)c2ccc3c(c2)N(Cc2ccc(Cl)cc2)C(=O)c2ccccc2S3(=O)=O)C1 (stereo not given) | 16µM* | 13µM* | ? | ? | ? | ?
COCc1oc2ccc(NS(=O)(=O)c3ccc(C)cc3)cc2c1C(=O)OC | 10% | ? | 15% | 7.1µM* | -7% | -26%
Cc1cc(OC(=O)c2cc(-c3ccc4c(c3)OCCO4)on2)ccc1Cl | 16µM* | -1% | -27% | -8% | i | 0%
CCc1ccc(C2=CC(c3c(F)cccc3Cl)n3c(nc4ccccc43)N2)cc1 (stereo not given) | ? | 0% | 8.9µM* | ? | 2% | ?
CCOc1cc(CNCCc2ccccc2)ccc1OCC(=O)NC(C)(C)C | 16µM* | . | -1% | . | . | .
Cc1ccc2sc(N3CCN(C(=O)CCS(=O)(=O)c4ccc(F)cc4)CC3)nc2c1C | 4% | -7% | -5% | ? | -4% | ?
CC(C)OCc1cc(CN2CCN(c3cccc(C(F)(F)F)c3)CC2)c(O)c2ncccc12 | 0.5µM* | ? | ? | 6.5µM* | -5% | ?
CC(C)(C)c1ccc(C2=NC(C)(C)N(CC(=O)Nc3ccc(F)c(F)c3)C2=O)cc1 | 13µM* | 1% | 3% | ? | i | -12%
